HCV inhibitor: qHTS Assay for Inhibitors of Hepatitis C Virus (HCV); Potency, µM (series often up to 41.8 µM), for the others: at the highest dose activity change, negative = inhibition, hits mostly inhibitors; 3.4% of 340,000 active; Huh7.5.1 HCVcc-Cre infection, luciferase reporter, 44 h; also: potency is read from the fitted curve at half-maximal effect
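Antiviral activity was scored by luciferase reporter output from cells infected with HCVcc-Cre (~0.5 moi) in presence of compound, 44 h infection period, cells seeded 1,000/well 4 h prior.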
Pf growth 48h: Primary qHTS for delayed death inhibitors of the malarial parasite plastid, 48 hour incubation | P. falciparum luciferase growth in erythrocytes, 48 h | Potency, µM (doses to about 28.7 µM), without a hit: at the top dose activity change, negative = inhibition, actives largely listed as inhibitors | 5.9% of 310,000 active | AID 504832, 2011; also: potency is read from the fitted curve at half-maximal effect
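Growth was read as firefly luciferase luminescence after a 48 h, 37 C, 5% CO2 exposure of compounds to reporter-bearing P. falciparum cultures (0.1% parasitemia, 2% hematocrit final) in Albumax-supplemented RPMI 1640.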
Pf growth 96h: Primary qHTS for delayed death inhibitors of the malarial parasite plastid, 96 hour incubation; P. falciparum luciferase reporter growth, 96 h; Potency, µM (series often up to 28.7 µM), without a hit: at the highest dose activity change, negative = inhibition, hits mostly inhibitors; 6.9% of 320,000 active; also: potency is read from the fitted curve at half-maximal effect
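Erythrocytes infected with luciferase-expressing P. falciparum were dispensed at 2% hematocrit and 0.05% parasitemia (final), then incubated with compounds 96 hours at 37 C in 5% CO2. Luminescence after detection reagent addition reported growth.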
HCMV antiviral: qHTS Assay for inhibitors of the human cytomegalovirus (HCMV) | activity change, negative = inhibition, % at 57.5 µM | 4.5% of 410,000 active | HFF cells, HCMV-luciferase reporter, 72 h; active compounds read low; in the data active = activity change below about -60%; inconclusive = no clear call, values can overlap the other calls; inactive = above about -39%
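Human foreskin fibroblasts infected with luciferase-reporter HCMV at MOI 1 PFU/cell, compounds at two doses. Luciferase measured 72 h post infection; normalized to buffer-only basal and Salinomycin (10uM) controls.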
LASV entry inh: qHTS for Inhibitors of binding or entry into cells for Lassa Virus; Lassa virus pseudotype entry inhibition, cell reporter; Potency, µM (top dose mostly 37.9 µM), for inactives: top-dose activity change, negative = inhibition, actives largely listed as inhibitors; 1.2% of 300,000 active; calls by dose curve; tested in HEK293 cells; also: potency is read from the fitted curve at half-maximal effect; nearly all actives have a fitted effect of over 50% in size
MARV entry inh: qHTS for inhibitors of binding or entry into cells for Marburg Virus. Marburg virus pseudotyped entry inhibition, cell reporter. 1.8% of 300,000 active. Potency, µM (titrated, usually from 37.8 µM), for the others: at the highest dose activity change, negative = inhibition, hits mostly inhibitors. AID 540276, 2011; calls by dose curve; tested in HEK293 cells; also: potency is read from the fitted curve at half-maximal effect
* = called active by the depositor; ? = inconclusive; / = no result shown; [ ] = dose if it differs, or a comment. Hits are enriched below; roughly 14% of the tested compounds scored in any of these assays. Unless noted, calls follow the shape of the dose curve; as a rule, active = well fitted inhibition curve with a large enough effect; inconclusive = small, poorly fitted or top-dose-only effect, or another doubt; inactive = no such curve, though single readings can be large or run the other way. % is scaled to controls: 0 for no effect and ±100 for the full control effect.

SMILES | HCV inhibitor | Pf growth 48h | Pf growth 96h | HCMV antiviral | LASV entry inh | MARV entry inh
O=[N+]([O-])c1cccnc1Oc1ccc(F)cc1F | 10% | ? | ? | 47 | -3% | 12%
COc1ccc(OC)c(C2NC(=S)NC(C)=C2C(=O)Nc2ccccn2)c1 (stereo not drawn) | 20% | -8% | 6% | -99* | 9% | 30%[46.1 µM]
CCc1ccc(OCC(=O)NC(NC(=S)Nc2ccccc2)C(Cl)(Cl)Cl)cc1 (stereo not drawn) | ? | 13µM* | 0% | -27 | ? | ?
COc1ccc(NC(=O)Cc2cccs2)cc1S(=O)(=O)N1CCCCC1 | -5% | / | / | -6 | 1µM* | -24%
COc1cc(C)c(Cl)cc1S(=O)(=O)N1CCSC1 | 5% | -3% | 12µM* | -13 | 7% | -9%
CN(C)CC(=O)c1c(N)n(Cc2ccccc2)c(=O)n(C)c1=O | 7% | 3% | 7% | 67 | -2% | 11%[46.1 µM]
CCCNC(=O)C1(C)CCN(CCS(=O)(=O)c2ccc(C)cc2)C1 (stereo not drawn) | / | / | / | -6 | / | /
COc1ccc(Cn2nnc(C(=O)Nc3ccc4c(c3)OCCO4)c2N)cc1Br | 4% | -18% | 12µM* | 54 | / | /
CC(C)Oc1ccc(CNC(=O)C2CCCN(S(=O)(=O)c3ccc4c(ccn4C)c3)C2)cc1 (stereo not drawn) | / | / | / | -21 | ? | /
COc1ccccc1OCCNC(=O)C(CCSC)NS(=O)(=O)c1ccccc1F (stereo not drawn) | 1% | -7% | 6% | -20 | 6% | ?
CCN(CC)CCCNC(=O)c1[nH]c2ccccc2c1Sc1ccc(Cl)cc1 | ? | 13µM* | 13µM* | 7 | ? | ?
Cc1ccc2cc(CN(CCN3CCOCC3)Cc3nnnn3Cc3ccco3)c(=O)[nH]c2c1C | 10% | -15% | ? | -17 | ? | -1%
Cc1cccc(OCc2nnc(-c3ccc(F)cc3)o2)c1 | -3% | 29% | 4% | 47 | / | /
CCCCN1CC(=O)N2[C@H]3c4cc(C)ccc4OC[C@@H]3[C@H](C(=O)OCC)[C@]2(C)C1=O | 6% | 23% | ? | -7 | / | /
COc1ccccc1NC(=O)c1ccccc1C(=O)Nc1ccccc1OC | 8% | 13% | -2% | -11 | -27% | 4%
COc1ccc(-n2c(SCC(=O)N3CCc4ccccc43)nc3c([nH]c4ccccc43)c2=O)cc1 | / | / | / | 35 | 13%[46.1 µM] | /
CC1C(=O)N2CCCc3cc(NC(=O)C(=O)NCc4cccnc4)cc1c32 (stereo not drawn) | 1% | ? | ? | 69 | 8% | -12%
COc1cc2c(cc1NC(=O)CCCCCN1C(=O)CCC1=O)oc1ccccc12 | 3.5µM* | ? | / | 4 | 6% | 4%
N#CC1=C2N=C(N)c3ccccc3N2C2=C(C(=O)CCC2)C1c1ccc(Cl)cc1 (stereo not drawn) | ? | ? | 6% | -91* | ? | -30%
CCc1ccc(OCC(=O)NC(NC(=S)Nc2ccc(C)cc2C)C(Cl)(Cl)Cl)cc1 (stereo not drawn) | ? | ? | ? | -64* | -27% | ?
O=C(NCCCN1CCOCC1)c1c(-c2ccccc2)oc2c1C(OCCCCCO)CCC2 (stereo not drawn) | / | / | / | -15 | / | /
O=C(CNC(=O)c1ccc(F)cc1)N/N=C/c1cc(Br)ccc1OC(=O)/C=C/c1ccco1 | 10µM* | 13µM* | ? | -77* | / | /
COc1cccc(OCc2cc(C(=O)NCC3CCCCC3)no2)c1 | 1% | 20% | 12µM* | 35 | / | /
C#CCOCCOCCOCCNc1nc(N2CCN(C(=O)[C@H](CCCCN)n3cc(C(N)COC(=O)C(F)(F)F)nn3)CC2)nc(N2CCN(C(=O)[C@H](CCCCN)n3cc(C(N)CC(C)C)nn3)CC2)n1 (stereo partly drawn) | / | -1% | 65% | / | / | /
Cc1cc(C)c2sc(NC(=O)c3ccc(S(=O)(=O)N4CCOCC4)cc3)nc2c1 | / | / | / | -2 | -1%[46.1 µM] | /
